Compound activity: PubChem, SRMLSC
PMK inhibit = S. pneumoniae PMK inhibition; purified PMK, PK/LDH-coupled NADH absorbance 340 nm; inhibition, % at 10 µM; 65,000 compounds, 0.49% hits; AID 539;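 active means top-ranked compounds by inhibition in the single 10 µM screen, taking a fixed number of the strongest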
Abs 340nm = compounds absorbing at 340 nm; fold change at 10 µM; compound absorbance at 340 nm, fold over control; 65,000 tested, under 10 active;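 active means at 10 µM dose, initial 340 nm absorbance at least 2 fold that of control wells; inactive means change under 2 fold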;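 further: initial absorbance extrapolated from kinetic A340 decline of NADH oxidation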
NADH coupling = inhibition of NAD/NADH coupling enzymes, library profiling; 65,000 compounds, 0.02% hits; AID 774; IC50, µM (titrated, usually from 10 µM); coupled PK/LDH NADH assays, four targets;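 active means single-dose screening hits from any of four coupled enzyme assays that gave an IC50 when retested across doses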;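 further: the DPM-DC format reads NADH fluorescence rather than 340 nm absorbance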
Fluor 339 460 = intrinsic fluorescence of library compounds, ex339/em460 – biochemical, MLSMR library, data from DPM-DC assay, artefact control, profiling panel; 65,000 compounds, 5.5% hits; fluorescence fold increase at 10 µM; compound autofluorescence, ex339/em460 nm, NADH buffer; hits give high values; 1 = no-compound wells, NADH background;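 active means at 10 µM, mean starting fluorescence two-fold or more over control wells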;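 further: signal is the first read of a kinetic run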
MK inhibit = S. pneumoniae mevalonate kinase inhibition | 65,000 compounds, 0.48% hits | inhibition, % at 10 µM | purified MK, PK/LDH-coupled NADH absorbance 340 nm;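 active means ranked among the strongest by inhibition in the single 10 µM screen, a fixed top-ranked set picked for dose follow-up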
Spn DPM-DC inh = inhibitors of Streptococcus pneumoniae diphosphomevalonate decarboxylase. purified DPM-DC, PK/LDH coupled NADH fluorescence. calls only at 10 µM. 65,000 compounds, 0.49% hits. AID 556;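 active means the 320 compounds with the highest percent inhibition in the single-dose primary screen, excluding strongly autofluorescent ones, cut at about 32% in these data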;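 further: kinetic rate of NADH fluorescence loss reporting ADP formed by the decarboxylase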
Hits are given with their value; 0 = inactive; - = no result given; + = active, no number. Rows were chosen to be rich in hits. Some 6.8% of all compounds tested hit in one or more screens of this group.

SMILES | PMK inhibit | Abs 340nm | NADH coupling | Fluor 339 460 | MK inhibit | Spn DPM-DC inh
CCOCCCNC(=O)c1ccc(OC(C)=O)cc1 | 0 | 0 | 0 | 0 | 0 | 0
CCC(Oc1ccccc1)C(=O)Nc1nc2ccccc2[nH]1 (centres undefined) | 0 | 0 | 0 | 0 | 0 | 0
O=C(O)CCSc1nc2ccccc2s1 | 0 | 0 | 0 | 0 | 0 | 0
CCc1cc2c(-c3ccccc3)cc(=O)oc2c(CN2CCOCC2)c1O | 0 | 0 | 0 | 2.5 | 0 | 0
O=C(CN1CCN(c2ncccn2)CC1)N1CCN(C(c2ccccc2)c2ccccc2)CC1 | 0 | 0 | 0 | 0 | 49 | 0
COc1ccc(-c2nsc3c(N4CCN(C(=O)c5ccco5)CC4)ncnc23)cc1 | 0 | 0 | 0 | 2.8 | 0 | +
N#Cc1c(N)nc2c(c1-c1ccncc1)CCCCCC2 | 0 | 0 | 0 | 2.1 | 0 | 0
Cc1nn(C)cc1CN(C)C(=O)c1cc2nc(-c3ccco3)cc(C(F)(F)F)n2n1 | 0 | 0 | 0 | 2.7 | 0 | 0
Cn1c(SCC(=O)NC2CC2)nnc1C(F)(F)F | 0 | 0 | 0 | 0 | 0 | 0
Nc1ccc(O)cc1C(=O)OCC(=O)C12CC3CC(CC(C3)C1)C2 | 0 | 0 | 0 | 2.1 | 0 | -
Cc1cc(C(=O)CN2C(=O)NC(C)(c3cccc(Br)c3)C2=O)c(C)n1Cc1ccco1 (centres undefined) | 0 | 0 | 0 | 0 | 0 | 0
COc1ccccc1CNC(=O)CNC(=O)Cn1cnc2ccccc2c1=O | 0 | 0 | 0 | 0 | 0 | 0
Cc1nnc(Sc2nc3c(c(=O)[nH]c(=O)n3C)n2CCc2ccccc2)s1 | 0 | 0 | 0 | 0 | 0 | 0
CCOC(=O)N1CC=C2C(C#N)=C(N)C(C#N)(C#N)[C@H](c3ccsc3)[C@H]2C1 | 0 | 0 | 0 | 0 | 0 | 0
COc1ccc2cc3cc(C(=O)NCc4ccccn4)oc3nc2c1 | 0 | 0 | 0 | 5.07 | 0 | -
NC(=O)c1ccc(-c2ncc(-c3ccccc3)o2)cc1 | 0 | 0 | 0 | 2.08 | 0 | -
CN(C)/C=C1/Sc2ccccc2C1=O | 0 | 0 | 0 | 0 | 0 | 0
Cc1cccc(Nc2ccccc2C(=O)O)c1C | 0 | 0 | 0 | 0 | 0 | 0
Cn1c(NC(=O)c2ccco2)c(-c2ccccc2)c(=O)c2ccccc21 | 0 | 0 | 0 | 0 | 0 | 0
CCCCn1c(NC(=O)c2ccccc2)c(C#N)c2nc3ccccc3nc21 | 0 | 0 | 0 | 3.77 | 0 | -
CCCc1nc(NCc2ccco2)c(C#N)c2c1COC(C)(C)C2 | 0 | 0 | 0 | 0 | 0 | 0
CC(C)(Oc1ccc(Cl)cc1)C(=O)Nc1ccc2oc(-c3ccncc3)nc2c1 | 0 | 0 | 0 | 3.43 | 0 | -
Cc1noc(C)c1CSc1nnc(-c2ccccc2F)n1CCc1ccccc1 | 0 | 0 | 0 | 0 | 0 | 0
CCOC(=O)C1CCCN(C(=O)C2CCCN(S(C)(=O)=O)C2)C1 (centres undefined) | 26 | 0 | 0 | 0 | 0 | 0
Cc1sc2ncnc(NCC(c3ccco3)N(C)C)c2c1C (centres undefined) | 30.0 | 0 | 0 | 0 | 56.0 | 0
SMILES | PMK inhibit | Abs 340nm | NADH coupling | Fluor 339 460 | MK inhibit | Spn DPM-DC inh
COc1ccc(N(C)C(=O)CCC(=O)Nc2ccc3nc(N4CCOCC4)cc(C)c3c2)c(OC)c1 | 0 | 0 | 0 | 4.85 | 0 | -
O=c1oc2c(CN3CCCCC3)c(O)ccc2cc1-c1nc2ccccc2[nH]1 | 0 | 0 | 0 | 3.97 | 0 | -
c1ccc(Cn2nnc3c(N4CCCCCC4)ncnc32)cc1 | 0 | 0 | 0 | 0 | 0 | 0
COCCn1c(=N)c(C(=O)NCc2ccco2)cc2c(=O)n3ccccc3nc21 | 0 | 0 | 0 | 3 | 0 | 0
Cc1cc(-c2ccccc2)nc2[n+]1CCN2C | 0 | 0 | 0 | 0 | 0 | 0
COc1ccc2cc3cc(C(=O)NCCc4ccc(OC)c(OC)c4)oc3nc2c1 | 0 | 0 | 0 | 4.61 | 0 | -
Cc1ccc(C2C3=C(CC(C)(C)CC3=O)NC3=C2C(=O)CC(C)(C)C3)o1 | 0 | 0 | 0 | 0 | 0 | 0
CCOC(=O)c1sc2nc(NC(=O)C3CC3)sc2c1C | 0 | 0 | 0 | 2.01 | 0 | 0
COc1ccc(C)cc1S(=O)(=O)N(CC(N)=O)Cc1ccccc1 | 0 | 0 | 0 | 0 | 0 | 0
COc1ccc(S(=O)(=O)NC(CC(=O)NCC2CCCO2)c2ccco2)cc1 (centres undefined) | 0 | 0 | 0 | 0 | 0 | 0
COc1ccc2nc(N3CCC(O)CC3)c(C#N)cc2c1 | 0 | 0 | 0 | 2.9 | 0 | 0
N#Cc1nc(-c2ccc(Cl)cc2)oc1NCCc1ccccn1 | 0 | 0 | 0 | 2.41 | 0 | -
O=C(CSc1ncccc1-c1nc2ccccc2[nH]1)N1CCCCC1 | 0 | 0 | 0 | 0 | 0 | 0
O=C(Nc1c(C(=O)Nc2cccc(F)c2)oc2ccccc12)c1ccc2c(c1)OCO2 | 0 | 0 | 0 | 5 | 0 | -
COC(=O)c1cc(OC)c(OC)cc1NC(=O)c1ccccc1 | 0 | 0 | 0 | 2.2 | 0 | -
CC(=O)Nc1ccc2nc(-c3ccccn3)[nH]c2c1 | 0 | 0 | 0 | 3.73 | 0 | -
O=C1NC(c2ccccn2)Nc2sc3c(c21)CCC3 (centres undefined) | 0 | 0 | 0 | 0 | 0 | 0
Cc1cccc(OCC(=O)Nc2ccc(N3CCCC3)cc2)c1C | 0 | 0 | 0 | 0 | 0 | 0
CCN(CC)c1ccc(-c2c(C#N)c(N)nc(OC)c2C#N)cc1 | 0 | 0 | 0 | 2.55 | 0 | -
CC(=O)c1cccc(NC(=O)N2CCCC2C(=O)NCc2ccccc2)c1 (centres undefined) | 0 | 0 | 0 | 0 | 0 | 0
Cc1cc(-c2ccccc2)nc(N2CCN(c3ccccn3)CC2)n1 | 0 | 0 | 0 | 0 | 0 | 0
COC(=O)c1c(NC(=O)c2ccco2)sc(C)c1C | 0 | 0 | 0 | 2.09 | 0 | -
Cc1cc(C)c2nc(-c3ccccn3)cc(C(=O)Nc3cc(C)on3)c2c1 | 0 | 0 | 0 | 3.15 | 0 | 0
CCOc1ccc2[nH]c(C)cc(=O)c2c1 | 0 | 0 | 0 | 0 | 0 | -
O=C1NC2(CCCCC2)Oc2ccccc21 | 0 | 0 | 0 | 0 | 0 | 0
N=C1C(c2nc3ccccc3s2)=C(O)CN1Cc1ccco1 | 0 | 0 | 0 | 0 | 0 | 0
Cc1ccc2cc(CCNC(=O)CC(C)(C)C)c(=O)[nH]c2c1C | 0 | 0 | 0 | 2 | 0 | -
Cc1ccc(N2C(=O)[C@@H]3C(c4ccc(F)cc4)=NO[C@@H]3C2=O)cc1 | 0 | 0 | 0 | 0 | 0 | 0
COc1ccc(C2CC(=O)Nc3ccccc3S2(=O)=O)cc1OC (centres undefined) | 0 | 0 | 0 | 0 | 0 | 0
CCOC(=O)c1c(NC(=O)c2cccs2)sc2c1CCCC2 | 0 | 0 | 0 | 2.3 | 0 | -
